These results are taken from PubChem BioAssay AID371 (SRMLSC, 2006).

Molecules are shown by their SMILES. In all, about 3,300 compounds went through this assay and about 280 (8.5%) were called active. The sample holds actives, similar compounds and a random draw of the others, so the mix is not that of the screen. Values without a mark were called inactive.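 Rule for the calls: active = mean growth inhibition over the two runs of 50% or more; inactive = mean growth inhibition under 50%.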

This assay in a line: A549 NSCLC cell proliferation inhibitors – ATP luminescence, human non-small cell lung line, primary screen (AID 371).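 Note: compound exposure lasted 72 h before the ATP read; 0% = untreated cell signal and 100% = no luminescence left.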 The conditions noted are these: at 10 µM, hits give high values.
Regarding `COc1ccc(Cn2c(N)c(C#N)c3nc4ccccc4nc32)cc1OC`, the growth inhibition is 11.7%.

Turning to `CCC1SC(N)=NC1=O` (configuration not stated), the growth inhibition was 2.26%. The result for `c1ccc2c(c1)CCN(c1ncnc3c1[nH]c1ccccc13)C2` reads 77.4% (active); that for `CCC(=O)Nc1cccc(-c2nnc(SCC(=O)NCc3ccco3)n2C)c1`, -4.64%. For `Cc1nn(CC(N)=O)c(=O)c2ccccc12`, the growth inhibition was 25.7%. In the case of `COc1ccccc1C1C(C#N)=C(N)Oc2cc(C)n(Cc3ccccn3)c(=O)c21` (configuration not stated), the growth inhibition was -10.3%. As to `CCOC(=O)N1CC=C2C(C#N)=C(N)C(C#N)(C#N)[C@H](c3cccs3)[C@H]2C1`, the growth inhibition is 8.61%. For `Cc1cccc(-n2ncc3c(NCCN4CCOCC4)ncnc32)c1`, the growth inhibition is 4.3%. The result for `CC1(C)Cc2nc(NCCCO)c(C#N)cc2CO1` reads -0.91%; that for `CCCSc1nc(O)c(C2OC(=O)c3c2ccc(OC)c3OC)c(=O)n1C` (configuration not stated), 3.43%. The figure for `Clc1ccc(-n2ncc3c(NCc4ccccn4)ncnc32)cc1` is 12.7%; for `Cn1ccnc1SCCC#N` it is -0.21%; for `Cc1ccc(-n2ncc3c(N4CCC(C(N)=O)CC4)ncnc32)c(C)c1` it is 7.75%. The figure for `N#Cc1ccc(-c2ccco2)nc1SCC(=O)c1ccc(Cl)cc1` is 36.8%; for `CCOC(=O)CSc1nc(N)c2c3c(sc2n1)CCCC3` it is -5.16%; for `CC(=O)NC(=O)Nc1sc(=S)n(C)c1C` it is -19.1%. In the case of `Clc1ccc2[nH]c3c(NCCCN4CCOCC4)ncnc3c2c1`, the growth inhibition is 89.9% (active).

As for `Cn1c(NCC(O)c2ccccc2)nc2c1c(=O)n(Cc1ccc(Cl)c(Cl)c1)c(=O)n2C` (configuration not stated), the growth inhibition was 88% (active).

`Oc1c(C=NCc2ccncc2)sc2ccccc12`: the growth inhibition was 3.71%. The figure for `Cc1cccc(CN2CCN(C(c3ccccc3)c3ccc(Cl)cc3)CC2)c1` (configuration not stated) is 3.35%; for `O=S1CCCSC1c1cccnc1` (configuration not stated) it is -0.58%; for `Cc1[nH]nc(-c2ccc(O)cc2O)c1Oc1ccccc1` it is 56.1% (active). Take `COc1ccc(CCNc2oc(COc3ccccc3)nc2C#N)cc1`: the growth inhibition was 31.8%. Turning to `O=C(O)CCCc1ccccc1`, the growth inhibition is -1.26%.

Regarding `C=CCn1c(SCC#N)nc2c(c1=O)C(C)(C)Cc1ccccc1-2`, the growth inhibition is 28.8%. The figure for `COc1cc(C)nc(Oc2ccc(OCCOc3ccc(C)cc3)nn2)n1` is 6.13%. The figure for `CCN(CC)c1ccc(-c2nn3c(-c4cccnc4)nnc3s2)cc1` is 80.9% (active); for `CC12CN3CC(=O)N4CC5(C)CN(CC(C)(C4)C5=O)C(=O)CN(C1)CC(C)(C3)C2=O` it is 1.18%; for `O=C(OCCN1CCOCC1)c1ccc2c(c1)OCCO2` it is -1.1%. `CCOc1ccc(N=C2C(=O)N(CN3CCOCC3)c3ccccc32)cc1`: the growth inhibition was 20.3%.

Consider `CCOC(=O)CNC(=O)CCCCCC(=O)NCC(=O)OCC`, for which the growth inhibition is -12.7%. The result for `CC(C)COc1ccc(C(=O)NC(CC(C)C)C(=O)O)cc1` (configuration not stated) reads -8.3%; that for `Cn1c(=O)c2c(nc(NCc3ccc4c(c3)OCO4)n2Cc2ccc(F)cc2)n(C)c1=O`, 74.4% (active); that for `CCCCCCn1c(SCCN2CCOCC2)nc2c1c(=O)[nH]c(=O)n2C`, 7.31%. The figure for `N#CC1=C(N)N2C(=C(C#N)C1c1ccccc1)Sc1ccccc12` (configuration not stated) is -5.42%.

On to `COC(=O)c1ccc(CSc2ncnc3c2sc2nc(N4CCOCC4)c4c(c23)CCCC4)o1`, for which the growth inhibition was -12.8%. `COCCOC(=O)c1c(C)oc2ccc(OC(=O)COc3c(F)c(F)c(F)c(F)c3F)cc12`: the growth inhibition is 5.03%.

As for `CCOC(=O)C1=C(C)NC(C)=C(C(=O)OC)C1c1cccc(Cl)c1Cl` (configuration not stated), the growth inhibition was 79.5% (active). The result for `NS(=O)(=O)c1ccc(C(=O)O)cc1` reads -6.06%. The result for `O=C(NCc1ccco1)c1ccc(=O)oc1` reads -3.09%; that for `COc1ccc(CC(=O)Nc2cccc(-c3nnc(-c4ccco4)o3)c2)cc1`, 64% (active). The figure for `FC(F)(F)c1cccc(-n2cccc2/C=N/n2cnnc2)c1` is 9.69%; for `CCC(NC(=O)Nc1nccs1)(C(F)(F)F)C(F)(F)F` it is 2.27%; for `Cc1ccc(C(=O)/C=C/Nc2cccc(O)c2)cc1` it is 37.1%. With `COC(=O)c1ccc(C2/C(=C(\O)c3cccc(OC)c3)C(=O)C(=O)N2CCCN(C)C)cc1` (configuration not stated), the growth inhibition was 1.92%. Take `COC(=O)CSc1ncnc2c1sc1nc(-c3ccco3)c3c(c12)CC(C)(C)OC3`: the growth inhibition is 4.18%. The figure for `Cc1nn(CC(=O)N2CCOCC2)c(=O)c2ccccc12` is 2.14%; for `Cc1nc(N2CCOCC2)c(C#N)c2c1COC(C)(C)C2` it is 12.7%.

In the case of `CNCCCC1c2ccccc2C=Cc2ccccc21`, the growth inhibition is 60% (active). For the molecule `Cc1nccn1-c1cc(C(C)C)c(C#N)c2nc3ccccc3n12`, the growth inhibition was 2.71%.

Turning to `O=C1CCCN1c1ccc(S(=O)(=O)NCc2ccco2)cc1`, the growth inhibition was 0.41%. Regarding `N#Cc1c(N2CCOCC2)nc(N2CCCCC2)c2c1CCN(C1CCCCC1)C2`, the growth inhibition was 23.2%. The figure for `O=C(Cc1cscn1)c1ccc(O)cc1O` is 2.87%; for `C=CCn1c(SCC(=O)OC)nc2sc3c(c2c1=O)CCN(C)C3` it is 0.89%; for `CC1(C)Cc2c(C#N)c(N3CCN(C(=O)c4ccccc4)CC3)nc(-c3ccco3)c2CS1` it is 12.2%. As to `Cc1cc(-c2ccccc2)nnc1NCCN1CCOCC1`, the growth inhibition is -7.35%. The figure for `O=C(O)c1cc(O)c2c(c1)C(=O)c1cccc(O)c1C2=O` is 59.2% (active).

Take `CC(=O)/C(C#N)=C1\NC(=O)C(Cc2ccccc2)S1` (configuration not stated): the growth inhibition was 56% (active). The figure for `Cc1nnc(N2CCCCC2)c2ccccc12` is 8.14%; for `Cc1c(NC(=O)c2coc(=O)c(Br)c2)c(=O)n(-c2ccccc2)n1C` it is 80.5% (active). The result for `CCn1cc(C(=O)NCCCN(C)C)c(=O)c2cc(F)c(N3CCN(C)CC3)cc21` reads 8.61%; that for `COCc1cc(=O)[nH]c(Nc2nc3ccc(C)cc3o2)n1`, 70.6% (active); that for `Cc1ccc(-c2nn(CCC(=O)NCC3CCCO3)c(=O)c3ccccc23)cc1` (configuration not stated), 17.4%. The figure for `COCc1[nH]nc2c1C(c1cccc(OC)c1)C(C#N)=C(N)O2` (configuration not stated) is 8.14%.

Consider `NC(=O)/C(=N\O)c1ccccc1`, for which the growth inhibition is 2.31%. The figure for `Cc1ccc(S(=O)(=O)c2cc3c(=O)n4ccccc4nc3n(C)c2=N)cc1` is -2.02%; for `COc1ccc(OC)c(NS(=O)(=O)c2ccc(N3CCCC3=O)cc2)c1` it is 62.5% (active).

Consider `CN(C)CC(O)COc1cccc(OCC(O)CN(C)C)c1` (configuration not stated), for which the growth inhibition was 2.88%.

Regarding `Cc1cc(=O)[nH]c(COc2ccccc2)n1`, the growth inhibition was 6.76%.

As for `N#CC1=C(SCC(=O)c2ccc(Br)cc2)NC2=C(C(=O)CCC2)C1c1ccco1` (configuration not stated), the growth inhibition was 77.8% (active). For `COc1ccc(C2N3CC4(C)CN2CC(C)(C3)C4O)cc1OC` (configuration not stated), the growth inhibition was 0.13%. For `Cc1nnc2n(Cc3ccccc3)c(=O)c3c4c(sc3n12)COC(C(C)C)C4` (configuration not stated), the growth inhibition was 72.3% (active). As for `Cn1c(NCc2cccnc2)nc2c1c(=O)n(Cc1ccccc1F)c(=O)n2C`, the growth inhibition was 18.8%. The figure for `Oc1ccccc1CNn1cnnc1` is 7.07%; for `CC(=O)O[C@]1(C(C)=O)CC[C@H]2[C@@H]3C=C(Cl)C4=CC(=O)CC[C@]4(C)[C@H]3CC[C@@]21C` it is 52.6% (active); for `CCOC(=O)C1=C(C)NC(C)=C(C(=O)OC)C1c1cccc([N+](=O)[O-])c1` (configuration not stated) it is 52.7% (active). For `Cn1c(CSc2ncn[nH]2)nc2ccccc21`, the growth inhibition was -2.84%. Consider `Cc1cc(=O)oc(C)c1C(=O)N1CCN(Cc2ccc3c(c2)OCO3)CC1`, for which the growth inhibition was 8.78%.

As to `Cc1sc(-n2c(C)ccc2C)c(C#N)c1C`, the growth inhibition is -0.27%. The result for `CC(C)OCCCn1c(=N)c(C(N)=S)cc2c(=O)n3ccccc3nc21` reads 42.5%; that for `O=c1c2ccccc2ncn1Cc1ccco1`, 1.72%. The figure for `O=C(Nc1ccccc1)c1cc(N2CCOCC2)nc2ccccc12` is 8.97%.

Take `Cc1cccc(NC(=O)c2cc(N3CCOCC3)nc3ccccc23)c1`: the growth inhibition was 2.86%. The result for `CCN(CC)C(=O)COn1c(SCC(=O)N(CC)CC)nc2ccccc2c1=O` reads -4.27%. On to `CC(C)COc1ccc(C(=O)OCCN2CCOCC2)c(O)c1`, for which the growth inhibition was 12.1%.

Regarding `CCC(C)Nc1nc(OC)nc(N(C)C#N)n1` (configuration not stated), the growth inhibition is -4.98%. The result for `CCOC(=O)C1=C(C)NC(=O)C1CC(=O)Nc1ccccc1` (configuration not stated) reads -0.76%. For `Cn1c(=O)cc(NCc2ccccc2)[nH]c1=O`, the growth inhibition was 8.28%. The figure for `Cc1ccc2cc(CNC(C)C)c(=O)[nH]c2c1` is 2.25%; for `Oc1c(I)cc(Cl)c2cccnc12` it is 68.5% (active). The result for `COC(=O)CSc1nc2c(c(=O)n(C)c(=O)n2C)n1CCC(C)C` reads -2.98%; that for `CCOC(=O)CSc1nc(C)c(C(C)=O)cc1C#N`, 7.6%. On to `Cc1cc(OCC(=O)Nn2cnnc2)ccc1Br`, for which the growth inhibition was 4.24%. The figure for `Cc1coc2c(O)cc3c(c12)OC1(N2CCCCC2)C(=O)NCCCC31` (configuration not stated) is 91.4% (active); for `COc1ccc(C2=CC(c3ccc(C)cc3)n3nnnc3N2)cc1` (configuration not stated) it is 27.9%; for `COc1cc(C2NC(=O)NC(C)=C2C(=O)Nc2cccc(C)c2C)cc(OC)c1OC` (configuration not stated) it is 0.87%.

For the molecule `CN(C)CCCN1c2ccccc2CCc2ccc(Cl)cc21`, the growth inhibition is 85.6% (active).
